For two molecules, activity change and outcome results are on record in PubChem BioAssay AID720617 (Broad Institute, 2013).

The assay is described as follows: viability loss in CCRF-CEM T-lymphoblasts – cell-based, Alamar Blue fluorescence, several timepoints, dry powder, mechanism study for HRAS target identification, late-stage follow-up (AID 720617). Particulars: activity change: measured here: 8 h treatment viability, at 35 µM, stronger effect = lower value. On the technique in general: Resazurin is reduced to fluorescent resorufin, in cell work by metabolically active cells.

Molecules are shown by their SMILES. Records with an inconclusive call do not appear. The source made the active and inactive calls.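 How the source made its calls: active means active at all three treatment times, each with half-maximal potency within twice the top valid dose, signal falling; inconclusive means treatment times disagree on the call; inactive means inactive at all three times, including opposite responses.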

In the case of `CCC(=O)N(c1ccc(OC)c(Cl)c1)C(C(=O)NCCc1ccccc1)c1cccs1` (centres undefined), the activity change was determined as 6.85% and the outcome was inactive.

Consider `Cc1onc(C(=O)N2CCN(C(c3ccncc3)c3ccncc3)CC2)c1[N+](=O)[O-]`, for which the activity change is -0.515% and the result was inactive.
